Measured values: PubChem BioAssay (NCATS)
Inconclusive results are not listed. Unmarked numbers belong to inactive results. Calls follow the shape of the full dose curve.

Experiment: Validation screen for inhibitors of Lassa infection (AID 463096)
Details: Lassa virus infection, cell-based; series mostly up to 46.1 µM; activity change, negative = inhibition: at the top concentration
% is scaled to controls: 0 for no effect and ±100 for the full control effect.

Structure (SMILES)	activity change, negative = inhibition [%]
CCn1c(=O)c2[nH]c(-c3ccccc3)nc2n(CC)c1=O	-27.1
C[C@]12CCC(=O)C=C1CC[C@@H]1C2[C@@H](O)C[C@@]2(C)[C@H]1CC[C@]2(O)C(=O)CO (stereo not given in full)	2.56
Cc1ccc(OCC(O)C(C)NC(C)C)c2c1CCC2 (stereo not given)	-36.8
O=C(NCCNCC(O)COc1ccc(O)cc1)N1CCOCC1 (stereo not given)	-0.91
CN1CCc2c(cc(O)c(O)c2Cl)C(c2cccc(Cl)c2)C1 (stereo not given)	-0.316
